# Sampled rows, rich in hits. Any-hit rate of the full collection: about 19%.
# TDP1 cell noCPT – qHTS for Inhibitors of human tyrosyl-DNA phosphodiesterase 1 (TDP1): qHTS in cells in absence of CPT | 420,000 tested, 15% active | DT40 Tdp1-/- hTDP1 cells, no CPT, ATP luminescence, 48 h | AID 686978, 2013 | Potency, µM (series often up to 46.2 µM), for inactives: top-dose activity change, negative = growth inhibition, actives largely listed as inhibitors; note: potency is the fitted concentration of half-maximal effect; nearly all actives have a fitted effect of over 55% in size
#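 Chicken DT40 Tdp1-/- cells complemented with human TDP1, screened without camptothecin (DMSO vehicle only), 400 cells/well. Compounds pin-transferred, cells incubated at 37 °C for at least 48 hr. Growth read as ATP-dependent luminescence (CellTiter-Glo, 30 min at RT).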
# DT40 TDP1 CPT – DT40-hTDP1 cell growth loss with CPT; Potency, µM (titrated, usually from 46.2 µM), for inactives: at the highest dose activity change, negative = growth inhibition, most hits filed as inhibitors; chicken DT40 Tdp1-/-;hTDP1 cells + 20 nM CPT, ATP luminescence, 48 h; AID 686979; 420,000 tested, 12% active; note: potency is the fitted concentration of half-maximal effect; nearly all actives have a fitted effect of over 55% in size
#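 Chicken DT40 Tdp1-/- cells complemented with human TDP1, 400 cells/well, exposed to compounds plus 20 nM camptothecin for at least 48 h at 37 C; viability read as ATP content by CellTiter-Glo luminescence.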
# HT1080 IDH1KD tx – kills HT-1080 cells with IDH1 knockdown. HT-1080 IDH1 knockdown viability, ATP luminescence, 48 h. Potency, µM (series often up to 46.1 µM), inactives show at the top dose activity, negative = toxicity, usual class: cytotoxic. 360,000 tested, 2% active. AID 686971;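 note: potency is the fitted concentration of half-maximal effect; 0% = DMSO wells and -100% = cell-free medium wells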
#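 Knockdown cells (IDH1KD HT-1080) received compounds 2 h after plating at 750 cells/well and were kept 48 h at 37 °C in 5% FBS RPMI. A CellTiter-Glo luminescence read gave % activity for curve fitting.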
# HT1080-NT tox – kills 2HG-producing HT-1080-NT fibrosarcoma cells. HT-1080-NT fibrosarcoma viability, CellTiter-Glo ATP luminescence, 48 h. Potency, µM (top dose mostly 46.1 µM), for inactives: at the highest dose activity, negative = less viability, usual class: cytotoxic. 360,000 tested, 1.6% active;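 note: NT is the 2HG producing partner of a matched IDH1 knockdown line; potency is the fitted concentration of half-maximal effect; 0% = DMSO-treated cells and -100% = media-only wells without cells; nearly all actives have a fitted effect of over 55% in size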
#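 Read-out is CellTiter-Glo luminescence after 10 minutes at room temperature, following 48 hours' compound treatment of HT-1080-NT cells (750 cells/well, RPMI, 5% FBS, 37 degrees C).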
# IL-1B inflam inh – inhibitors of inflammasome signaling (IL-1 beta secretion) | THP-1 LPS/ATP IL-1B secretion, AlphaLISA, 16 h; stronger effect = lower value | activity change, % at 57.5 µM | 360,000 tested, 4.7% active; in the data active = activity change below about -50%; inconclusive = mostly about -30% to -49%
#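 THP-1 cells pretreated 1 hr with compounds (up to 57.5 uM final), then stimulated with LPS (250 ng/mL final) plus ATP (1.25 mM final); secreted IL-1B measured by AlphaLISA after 16 hr, decreased signal indicating inhibition.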
# * marks the source's active call; other numbers are inactive results; ? = inconclusive; . = no result shown; [ ] = another dose, or the depositor's remark. Unless noted, calls come from the whole dose curve; as a rule, active = well fitted curve in the direction sought with a large enough effect; inconclusive = small, poorly fitted or top-dose-only effect, or another doubt; inactive = no such curve, though single readings can be large; an effect the other way counts as inactive or inconclusive. Unless noted, % is set by controls: 0 for no effect and ±100 for the full control effect.
SMILES,TDP1 cell noCPT,DT40 TDP1 CPT,HT1080 IDH1KD tx,HT1080-NT tox,IL-1B inflam inh
N#C/C(=C\Nc1ccc2c(c1)OCCO2)c1nc2ccccc2[nH]1,21µM*,?,-9%,0%,-24
O=C(c1cn(CCOc2ccccc2F)c2ccccc12)C1CCCCC1,16µM*,?,.,.,.
O=C1c2cccnc2-c2ncccc21,-15%,1%,11%,19%,6
CC(=O)NCC1CCCN(Cc2cn(-c3ccccc3)nc2-c2ccc3c(c2)OCO3)C1 (configuration not stated),?,?,1%,-18%,-2
CCn1c(C)c(C)c2cc(C(=O)NCCc3cc(OC)c(OC)c(OC)c3)ccc21,3.7µM*,4.1µM*,.,.,.
CCN(CC)C(=O)C1CCCN(c2ccc([N+](=O)[O-])cc2/C=N/NC(=O)c2cccc(O)c2)C1 (configuration not stated),?,?,7%,4%,-61*
COc1ccc(OC)c(S(=O)(=O)NCc2ccc3c(c2)CCN3C(=O)c2cccc(C)c2)c1,2.6µM*,2.6µM*,.,.,.
Cc1[nH]n(-c2ccccc2)c(=O)c1/C=N/NC(=O)COc1ccccc1[N+](=O)[O-],4.6µM*,5.8µM*,?,?,209
CN1CCN(C2=C(Cl)C(=O)C(c3cnc(N4CCCCC4)s3)=C(Cl)C2=O)CC1,1.6µM*,2.1µM*,?,-12%,0
CCOc1cc(CNC(=O)c2ccc(C)c(NC(=O)c3nsc4ccccc34)c2)ccc1OC,7.3µM*,7.3µM*,.,.,.
COc1ccc2[nH]cc(CCNc3ncncc3-c3ccoc3)c2c1,7.3µM*,4.6µM*,.,.,.
COc1ccc(OC)c(NC(=O)c2cc3c(cc2Cl)N2CCCCCC2=NS3(=O)=O)c1,16µM*,?,-1%,-1%,15
NC(=O)NCCc1ccccc1,-2%,0%,10%,4%,11
Cc1ccc(OCc2nnc(SCc3nc4ccccc4[nH]3)n2Cc2ccco2)cc1,18µM*,15µM*,-26%,-26%,-19
Cc1nc(NC(=O)CSc2nnc(-c3ccc4c(c3)OCO4)o2)c(Cl)cc1Cl,?,-16%,-1%,-3%,23
Cc1ccc(-n2c(O)c(C=NC3CCS(=O)(=O)C3)c3ccccc3c2=O)cc1 (configuration not stated),-14%,?,-18%,3%[9.24 µM],-11
Cc1nnc(NC(=O)c2ccc(F)c(S(=O)(=O)N3CCOCC3)c2)s1,-8%,-3%,8%,8%,15
CCOC(=O)C1(C)CCN1C(=O)c1ccc(-c2ccccc2)cc1 (configuration not stated),15µM*,-82%,-2%,4%,0
CCN1CCN(CCCNC(=O)c2ccc3c(c2)N(Cc2ccc(C)cc2)CCS3)CC1,?,?,?,?,-1
COc1ccc(/C=C/C(=O)c2ccc(C(=O)/C=C/c3ccc(OC)c(OC)c3)cc2)cc1OC,5.8µM*,7.3µM*,0%,-10%,-25
Cc1ccc(S(=O)(=O)Nc2ccnc(-c3cccnc3)n2)cc1,-30%,11%,-1%,11%,23
COc1cc(-c2nnc3sc(Cc4ccccc4)nn23)cc(OC)c1OC,?,21µM*,-26%,-10%,100
CC(C)c1ccc(-c2csc3ncnc(N4CCN(C)CC4)c23)cc1,12µM*,16µM*,21µM*,16µM*,-92*
CCOC(=O)N1CCC(NC(=O)c2ccc(CS(=O)(=O)c3ccccc3C)o2)CC1,-23%,-21%,7%,0%,-13
COc1ccccc1NC(=O)c1ccccc1C(=O)Nc1ccccc1OC,?,?,-3%,-5%,-67*
SMILES,TDP1 cell noCPT,DT40 TDP1 CPT,HT1080 IDH1KD tx,HT1080-NT tox,IL-1B inflam inh
Cc1sc2ncnc(NCCc3ccc(S(N)(=O)=O)cc3)c2c1C,1.5µM*,2.9µM*,?,-20%,-19
COc1cc2ccnc(C=NO)c2cc1OC,21µM*,21µM*,?,-10%,?
COc1cc2sc(-c3ccc(S(C)(=O)=O)cc3)c(-c3ccc4c(c3)OCO4)c2cc1OC,?,-10%,-18%,-14%,-15
COc1ccc(CCN2CCC(Nc3nc4ccccc4n3Cc3ccc(F)cc3)CC2)cc1,7.3µM*,15µM*,8.2µM*,15µM*,-67*
Cc1ccccc1C(=O)NC(C)c1nnc2n1CCN(Cc1ccc(F)cc1)CC2 (configuration not stated),-1%,16%[9.04 µM],.,.,.
CC(C)C(=O)NNC(=O)c1csc(-c2cccs2)n1,-18%,8%,17%,29%,-13
O=C1CC(/C=C/c2ccccn2)=Nc2ccccc2N1,15µM*,?,2%,-1%,-75*
COc1ccc(CC(N)c2csc(NC(=O)Nc3ccccc3C(C)C)n2)cc1 (configuration not stated),16µM*,8.2µM*,?,?,?
CC(C)Oc1ccccc1/C=N/NC(=O)C1CC1,8%,26%,6%,3%,17
CC(C)(C)N(NC(=O)Nc1ccc(Cl)c(Cl)c1)C(=O)c1ccccc1,18µM*,18µM*,18µM*,21µM*,-51*
CCOC(=O)c1c(NC(=O)c2ccn(CC)n2)sc2c1CCCC2,23µM*,?,?,?,-20
Fc1ccc(-c2nn3c(C4COc5ccccc5O4)nnc3s2)cc1 (configuration not stated),-27%,?,3%,2%,15
Cc1ccc(CNC(=O)CN2CCCN(Cc3ccc(F)cc3)S2(=O)=O)cc1,-28%,-24%,.,.,.
CCCC(NC(=O)c1ccc(Br)o1)c1nc2ccccc2[nH]1 (configuration not stated),?,16µM*,2%,5%,-9
Cc1ccc(C)c(N2CCN(S(=O)(=O)c3c(C)noc3/C=C/N(C)C)CC2)c1,18µM*,?,5%,-7%,-16
COC(=O)C1(C(=O)OC)C[C@H](/C=C/c2ccccc2)N(Cc2ccccc2OC)[C@@H]1c1cccc(Br)c1,?,?,-12%,-8%,3
O=C(CSc1nc2c([nH]c3ccccc32)c(=O)n1-c1ccc(Cl)cc1)N1CCCC1,-1%,-6%,.,.,.
COc1ccc(CCNC(=O)c2c(O)nc3c(C)cccn3c2=O)cc1OC,?,23µM*,.,.,.
CC(=O)NC1=NN(C(C)=O)C2(S1)C(=O)N(C(C)=O)c1ccc(C)cc12 (configuration not stated),?,?,12%,26%,7

# Source: PubChem BioAssay (National Center for Advancing Translational Sciences (NCATS))
